D2 antag = HTS Assay for Allosteric Antagonists of the Human D2 Dopamine Receptor: Primary Screen for Antagonists. HEK293 TREx D2 cells, calcium flux, dopamine EC80. 2% of 340,000 active. D(2) dopamine receptor (Homo sapiens), P14416. inhibition, % at 10 µM; in the data active = inhibition above about 30%; inactive = below that, where a call was filed
Target sequence (P14416 whole entry, looked up): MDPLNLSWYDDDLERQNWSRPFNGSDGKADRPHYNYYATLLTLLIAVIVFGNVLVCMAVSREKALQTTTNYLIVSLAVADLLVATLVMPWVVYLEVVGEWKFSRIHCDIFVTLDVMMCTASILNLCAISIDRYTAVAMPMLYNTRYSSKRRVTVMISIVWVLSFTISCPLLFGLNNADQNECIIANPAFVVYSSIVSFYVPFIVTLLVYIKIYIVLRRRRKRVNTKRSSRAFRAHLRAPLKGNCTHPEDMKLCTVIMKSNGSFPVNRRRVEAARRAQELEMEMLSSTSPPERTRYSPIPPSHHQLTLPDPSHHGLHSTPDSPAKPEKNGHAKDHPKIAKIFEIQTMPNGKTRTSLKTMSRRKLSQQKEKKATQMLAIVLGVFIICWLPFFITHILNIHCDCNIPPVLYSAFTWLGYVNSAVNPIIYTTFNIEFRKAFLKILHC
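Inhibition of EC80 dopamine-driven calcium flux, recorded kinetically, defines activity here; cells are a tetracycline-induced HEK293 T-REx line expressing force-coupled D2.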
D2 PAM-1 = HTS Assay for Positive Allosteric Modulators of the Human D2 Dopamine Receptor: Primary Screen for Potentiators | D(2) dopamine receptor (Homo sapiens), P14416 | HEK293 T-REx D2, calcium flux, EC20 dopamine potentiation | potentiation, % at 10 µM | 0.34% of 340,000 active | AID 485347, 2010;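 active = potentiation over 3 SD above the plate norm, cut at about 30% in these data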
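Tetracycline-induced Hek293 Trex D2 cells, force-coupled to calcium, loaded with no-wash calcium dye. Compound added with 180 s kinetic read for agonism, then EC20 dopamine and a further 180 s read for potentiation.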
D2 ag-1 = Beta-Arrestin HTS for Positive Allosteric Modulators of the Human D2 Dopamine Receptor: Agonists; D(2) dopamine receptor (Homo sapiens), P14416; DiscoveRx PathHunter D2 beta-arrestin, luminescence, 90 min; 100% = 57 uM dopamine signal; activation, % (concentration not given with the values); 0.084% of 360,000 active; AID 624465, 2012; in the data active = activation above about 40%
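DiscoveRx PathHunter D2 beta-arrestin cells (2,100/well) attached overnight, then compound-stimulated 90 min at 37 C in HBSS/10 mM HEPES/0.1% Tween-20 buffer; beta-galactosidase complementation read by luminescence after 1 h at ambient temperature. Dopamine 57 uM final (EC100) as control.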
D2 PAM-2 = Beta-Arrestin HTS for Positive Allosteric Modulators of the Human D2 Dopamine Receptor: Potentiators; D(2) dopamine receptor (Homo sapiens), P14416; 0.23% of 360,000 active; DiscoveRx D2 beta-arrestin cells, luminescence, 90 min; 100% = 57 uM dopamine signal; potentiation, % (no concentration beside the values); AID 624464, 2012; in the data active = potentiation above about 50%
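D2 cells co-treated with compound plus 50 nM dopamine (EC20) for 90 min at 37 deg C to detect potentiation. Beta-arrestin recruitment was read as enzyme-fragment luminescence after 1 h at ambient temperature. Full response was set by 57 uM dopamine.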
D2 ag-2 = HTS Assay for Allosteric Agonists of the Human D2 Dopamine Receptor: Primary Screen for Agonists; D(2) dopamine receptor (Homo sapiens), P14416; HEK293 T-REx D2 cells, calcium flux agonist mode; activation, % at 2 µM; 0.53% of 340,000 active;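 active = activation over 3 SD above normal in the single-dose calcium agonist read, cut at about 30% in these data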
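Tetracycline-induced HEK293 Trex cells with D2 receptor force-coupled to calcium signaling, plated overnight at 30 C and loaded with no-wash calcium dye. Calcium flux read kinetically for 180 s after compound addition; responses flag agonists.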
Large screens that a line does not name were inactive. Sampled rows, rich in hits. Any-hit rate of the full collection: about 2.4%.

Cc1ccc(NC(=O)Cn2cnc3sc(C)c(S(=O)(=O)N4CCN(c5ncccn5)CC4)c3c2=O)cc1F	none (no result: D2 antag, D2 ag-1, D2 PAM-2)
CCCCNc1ccc2c3c(cccc13)C(=O)N(CCCC)C2=O	D2 antag 81, D2 ag-2 185
Nn1c(SCC(=O)N2CCCCCC2)nnc1-c1ccncc1	D2 antag 30
O=c1oc(-c2ccc(O)c(O)c2)cc2cc(O)cc(O)c12	D2 ag-1 inconclusive, D2 PAM-2 51.3 (no result: D2 antag, D2 PAM-1, D2 ag-2)
O=C1NC(=Nc2ccccc2)SC1Cc1ccccc1 (stereo unspecified)	D2 PAM-1 41.3
Cc1noc(C)c1COc1ccc(C(=O)OC(C)C(=O)Nc2ccc(N3CCOCC3)cc2)cc1 (stereo unspecified)	D2 antag 45
COc1ccc2c(c1)NC1(O)c3ccccc3C(=O)C21O (stereo unspecified)	D2 antag 32
COC(=O)[C@@]1(Cc2ccc(F)cc2)[C@H]2c3cc(C(=O)N4CCCC4)n(CCO)c3C[C@H]2CN1C(=O)c1ccccc1	none
COC(=O)c1ccc(CNC(=O)c2ccccc2C(=O)NCC2(CBr)OCCO2)cc1	none (no result: D2 antag, D2 PAM-1, D2 ag-2)
O=C1CSC(=S)N1/N=C/c1cc(Br)c(O)c(Br)c1	D2 ag-2 85
COc1ccc(NC(=O)C2CCCN(c3cc(C)nc4ncnn34)C2)cc1 (stereo unspecified)	D2 antag 30
COc1ccccc1CC(=O)N(Cc1ccccc1)c1ccc(C)cc1	none
COc1ccccc1N1CCN(C2CCCN(Cc3ccccc3OCCO)C2)CC1 (stereo unspecified)	none
Cc1ccc(N(C(=O)c2snc(C(N)=O)c2N)C(C(=O)NC2CCCC2)c2ccncc2)cc1 (stereo unspecified)	D2 antag 105
Cc1cc(C)cc(N2CC(C(=O)OCC(=O)Nc3cc(C)on3)CC2=O)c1 (stereo unspecified)	D2 PAM-1 41
O=C(NC1CCCC1)c1ccc2nc[nH]c2c1	D2 PAM-1 38
Cc1ccc(C(C(=O)NC2CCCCC2)N(Cc2ccco2)C(=O)Cc2c[nH]c3ccccc23)o1 (stereo unspecified)	D2 antag 36.1
Cc1cc2nc(N)sc2cc1C	D2 antag 34
Clc1ccc(N=C2SCC3CCCCN23)cc1 (stereo unspecified)	none
CC(c1ccccc1)n1cc(C(=O)NCCN2CCOCC2)nn1 (stereo unspecified)	none
COc1ccccc1NC(=O)NC1CCS(=O)(=O)C1 (stereo unspecified)	D2 antag 39.2
CN1CCN(c2nc(-c3ccccc3Cl)nc3ccccc23)CC1	none
CCC1(C)SC(NC(C)=O)=NN1C(C)=O (stereo unspecified)	none
COc1ccc(NC(=O)N2CCN(C(=O)Nc3ccc(OC)cc3)CC2)cc1	none
c1ccc(CCc2nc(-c3ccccc3)no2)cc1	D2 PAM-1 39
COC(=O)c1[nH]c2cc(OC)ccc2c1NC(=O)CCN1CCN(c2ccccc2)CC1	D2 antag 63
Cc1ccc(NC(=O)COC(=O)/C=C/c2cccc(Cl)c2)cc1S(=O)(=O)N1CCOCC1	none
Oc1c(Cl)cc(Cl)c2c1NCCC2	D2 antag 39.2, D2 ag-1 inconclusive
S=C(NCCc1ccccc1)N1CCn2cccc2C1c1cccnc1 (stereo unspecified)	D2 antag 37
COc1ccc(OCCSc2nnc(C(C)NC(=O)c3ccccc3F)n2C)cc1 (stereo unspecified)	none
O=C(Nc1ccc2nc(SCC(=O)N3CCc4ccccc43)sc2c1)c1ccc(F)cc1	none (no result: D2 antag, D2 ag-1, D2 PAM-2)
O=C(c1nc2ccccn2c1CNCCCn1ncc2ccccc21)N1CCOCC1	none
COc1cc(OC)c(NC(=O)C(C)n2nc(-c3ccc(C)cc3)c3c(c2=O)CCCC3)cc1Cl (stereo unspecified)	none (no result: D2 antag, D2 ag-1, D2 PAM-2)
CCOc1ccccc1CNC(=O)CCc1c(C)nn(-c2ccc(N3CCCCC3)nn2)c1C	none (no result: D2 antag, D2 ag-1, D2 PAM-2)
C/C(=N\NC(=S)Nc1cccc(C)c1)c1ccccc1	none
CN(C)CCNC(=O)c1cccc(NS(=O)(=O)c2ccc(Cl)c(Cl)c2)c1	D2 antag 35
Cc1ccc(N2C(=O)c3cccc4c(N)ccc(c34)C2=O)c2cccnc12	D2 ag-2 84
